{"source": "PubChem BioAssay AID624354", "about": "(Sanford-Burnham Center for Chemical Genomics, 2012)", "note": "Hit rate of the full screen: of about 360,000 compounds, about 3,800 (1.1%) were called active.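 Rule for the calls: active = compounds causing at least 50% loss of cell viability in the single-dose screen, relative to plate controls; inactive = the rest.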 Many of the other results were omitted from the sample, so actives are more common in it than they were.", "data": [{"experiment": "TRAIL-exposed caspase-8 expressing cell killing – NB7+C8 cells, ATPlite luminescence, TRAIL sensitizer project, primary screen (AID 624354)", "conditions": "at 10 µM, active compounds read high", "values": [{"compound": "Cc1nc2ccccc2n1C(=O)N1CCOCC1", "inhibition (viability loss, TRAIL sensitization)": "-8.36% (inactive)"}, {"compound": "CCOc1cccc(/C=C/c2ccc3ccccc3n2)c1OC(C)=O", "inhibition (viability loss, TRAIL sensitization)": "47.3% (inactive)"}, {"compound": "Oc1cccc2cc(-c3ccncc3)cnc12", "inhibition (viability loss, TRAIL sensitization)": "47.7% (inactive)"}, {"compound": "COc1cc(OC)cc(-c2nc(=S)n3ccsc3n2)c1", "inhibition (viability loss, TRAIL sensitization)": "-7% (inactive)"}, {"compound": "Cn1cncc1C#Cc1c(-c2ccsc2)sc2ccccc12", "inhibition (viability loss, TRAIL sensitization)": "0.155% (inactive)"}, {"compound": "COc1ccc(N2CCN(C(CNS(=O)(=O)c3ccc(C)cc3)c3ccccc3)CC2)cc1", "note": "(stereo not drawn)", "inhibition (viability loss, TRAIL sensitization)": "-6.83% (inactive)"}, {"compound": "O=C(NC1CCCCC1)c1ccc(CNc2c(N3CCOCC3)c(=O)c2=O)cc1", "inhibition (viability loss, TRAIL sensitization)": "-0.739% (inactive)"}, {"compound": "Cc1nc2nc[nH]n2c(=O)c1NC(=O)c1cccc(OCC(C)C)c1", "inhibition (viability loss, TRAIL sensitization)": "-7.44% (inactive)"}, {"compound": "CC(C)Cn1c(N)c(C(=O)COC(=O)CN2C(=O)C3CC=CCC3C2=O)c(=O)n(C)c1=O", "note": "(stereo not drawn)", "inhibition (viability loss, TRAIL sensitization)": "13.4% (inactive)"}, {"compound": "Cn1c(NCc2cccnc2)nc2cc(-c3ccc(F)cc3)sc2c1=O", "inhibition (viability loss, TRAIL sensitization)": "12.2% (inactive)"}, {"compound": "COC(=O)Cc1[nH]n(-c2nc3ccccc3s2)c(=O)c1C(C)=Nc1ccc(OC)cc1", "inhibition (viability loss, TRAIL sensitization)": "61.1% (active)"}, {"compound": "O=c1ccn([C@@H]2O[C@H](CNS(=O)(=O)c3cc4ccccc4s3)[C@@H](O)[C@H]2O)c(=O)[nH]1", "inhibition (viability loss, TRAIL sensitization)": "5.61% (inactive)"}, {"compound": "C/C(=N\\NC(=O)COc1ccc(C)cc1[N+](=O)[O-])c1ccc2c(c1)OCCO2", "inhibition (viability loss, TRAIL sensitization)": "-2.67% (inactive)"}, {"compound": "O=C(Nc1nc2ccc([N+](=O)[O-])cc2s1)c1ccncc1", "inhibition (viability loss, TRAIL sensitization)": "53.2% (active)"}, {"compound": "NNC(=O)C1CCCn2c1nc1sc3c(c1c2=O)CCCC3", "note": "(stereo not drawn)", "inhibition (viability loss, TRAIL sensitization)": "55.9% (active)"}, {"compound": "CCSCc1nc(N)nc(NCCc2ccccc2)n1", "inhibition (viability loss, TRAIL sensitization)": "-10.6% (inactive)"}, {"compound": "COC(=O)c1ccc(COC(=O)c2cnc(Cl)c(Cl)c2)cc1", "inhibition (viability loss, TRAIL sensitization)": "1.15% (inactive)"}, {"compound": "COCCn1c(SCC(=O)Nc2nc(C)cs2)nnc1C(C)C", "inhibition (viability loss, TRAIL sensitization)": "-5.23% (inactive)"}, {"compound": "C#Cc1cc(N2CCN(C(=O)c3ccoc3)CC2)n2nc(-c3cccc(Cl)c3)cc2n1", "inhibition (viability loss, TRAIL sensitization)": "91.7% (active)"}, {"compound": "O=C(CSC(=S)N1CCOCC1)c1ccccc1", "inhibition (viability loss, TRAIL sensitization)": "57.5% (active)"}, {"compound": "CCOC(=O)CCc1c(C)c2ccc(OCc3nn[nH]n3)c(C)c2oc1=O", "inhibition (viability loss, TRAIL sensitization)": "-5.29% (inactive)"}, {"compound": "COC(=O)c1sc(SC)c(S(=O)(=O)C(C)C)c1N/N=C(\\C#N)S(=O)(=O)c1ccccn1", "inhibition (viability loss, TRAIL sensitization)": "-10.6% (inactive)"}, {"compound": "CSCCC(NS(=O)(=O)c1ccccc1F)C(=O)N1CC=C(c2ccccc2)CC1", "note": "(stereo not drawn)", "inhibition (viability loss, TRAIL sensitization)": "15.4% (inactive)"}, {"compound": "O=C(c1cccs1)N1C[C@H](n2cc(C3CC3)nn2)[C@@H](O)C[C@@H]1c1ccccc1", "inhibition (viability loss, TRAIL sensitization)": "-1.93% (inactive)"}, {"compound": "CCN(CC)CCCC(C)n1c2nc(=O)[nH]c(=O)c-2nc2cc(Cl)ccc21", "note": "(stereo not drawn)", "inhibition (viability loss, TRAIL sensitization)": "48.4% (active)"}, {"compound": "CC1CCCCC1NC(=O)CCS(=O)(=O)c1ccc2c(c1)NC(=O)CO2", "note": "(stereo not drawn)", "inhibition (viability loss, TRAIL sensitization)": "-18.2% (inactive)"}, {"compound": "Cc1sc2ncn(CC(=O)NCCCC(=O)N3CCN(c4ccccc4F)CC3)c(=O)c2c1C", "inhibition (viability loss, TRAIL sensitization)": "19.6% (inactive)"}, {"compound": "Cc1csc(NC(=O)CSc2ccc(-c3ccc(F)cc3)nn2)n1", "inhibition (viability loss, TRAIL sensitization)": "-13.9% (inactive)"}, {"compound": "Cc1cc(C)n(C(=O)CCNC(=O)c2ccccc2Cl)n1", "inhibition (viability loss, TRAIL sensitization)": "4.1% (inactive)"}, {"compound": "C#Cc1ccc(NC(=O)C2(C)CCN2C(=O)Cc2ccc(-c3ccccc3)cc2)cc1", "note": "(stereo not drawn)", "inhibition (viability loss, TRAIL sensitization)": "73.3% (active)"}, {"compound": "O=C(NC(Cc1ccc(O)cc1)C(=O)O)/C(=C/c1ccccc1)NC(=O)c1ccccc1", "note": "(stereo not drawn)", "inhibition (viability loss, TRAIL sensitization)": "-22.8% (inactive)"}, {"compound": "CC(C)NC(=O)CSc1nnc(COc2ccccc2Cl)o1", "inhibition (viability loss, TRAIL sensitization)": "11.2% (inactive)"}, {"compound": "CCCCC(=O)Nc1ccc2c(c1)C(=O)NC2=O", "inhibition (viability loss, TRAIL sensitization)": "8.86% (inactive)"}, {"compound": "O=C(CN1CCN(C/C=C/c2ccccc2)CC1)Nc1ccc(F)cc1F", "inhibition (viability loss, TRAIL sensitization)": "8.21% (inactive)"}, {"compound": "CC(=O)Nc1cccc(C(=O)OCC(=O)NCc2cc(C)c(O)c(C)c2)c1", "inhibition (viability loss, TRAIL sensitization)": "-2.97% (inactive)"}, {"compound": "CCc1ccc(-c2cc(C(=O)NN3CCN(C)CC3)c3ccccc3n2)cc1", "inhibition (viability loss, TRAIL sensitization)": "58.3% (active)"}, {"compound": "CCC(=O)Nc1ccc(S(=O)(=O)Nc2c(NC)c3ccccc3oc2=O)cc1", "inhibition (viability loss, TRAIL sensitization)": "1.26% (inactive)"}, {"compound": "CCc1nc2ccc(C(=O)N3CCN(c4cccc(Cl)c4)CC3)cc2nc1CC", "inhibition (viability loss, TRAIL sensitization)": "1.3% (inactive)"}, {"compound": "CC(=O)Nc1ccc(C(=O)/C=C/c2ccc[nH]2)cc1", "inhibition (viability loss, TRAIL sensitization)": "1.89% (inactive)"}, {"compound": "CCN(C(=O)CN1C(=O)/C(=C/c2ccc(F)cc2)SC1=S)C1CCS(=O)(=O)C1", "note": "(stereo not drawn)", "inhibition (viability loss, TRAIL sensitization)": "-9.46% (inactive)"}, {"compound": "CC(=O)Nc1ccc(C(=O)NNC(=O)CCCCC(=O)NNC(=O)c2ccc(NC(C)=O)cc2)cc1", "inhibition (viability loss, TRAIL sensitization)": "-1.99% (inactive)"}, {"compound": "CC(=O)Nc1ccc2nc(NC(=O)CS(=O)(=O)c3ccc(F)cc3)sc2c1", "inhibition (viability loss, TRAIL sensitization)": "-11.1% (inactive)"}, {"compound": "O=C(c1cc2ccccc2o1)N1CCN(c2cccc(C(F)(F)F)c2)CC1", "inhibition (viability loss, TRAIL sensitization)": "-2.4% (inactive)"}, {"compound": "COc1ccc(S(=O)(=O)N2CN(CCc3ccc(OC)c(OC)c3)c3nc4ccccc4nc32)cc1", "inhibition (viability loss, TRAIL sensitization)": "5.09% (inactive)"}, {"compound": "Cc1oc2c(c1C(=O)N1CCOCC1)C(=O)c1ccccc1C2=O", "inhibition (viability loss, TRAIL sensitization)": "88.8% (active)"}, {"compound": "Cc1ccccc1CN1C(=O)CSCC1(C)C(=O)Nc1c(C)cccc1C", "note": "(stereo not drawn)", "inhibition (viability loss, TRAIL sensitization)": "-13% (inactive)"}, {"compound": "COc1cccc(-c2cc3nc(NCCOc4ccccc4Cl)n(C)c(=O)c3s2)c1", "inhibition (viability loss, TRAIL sensitization)": "-1.03% (inactive)"}, {"compound": "CC1C(=O)N(Cc2ccccc2)c2ccccc2N1C(=O)c1ccccc1", "note": "(stereo not drawn)", "inhibition (viability loss, TRAIL sensitization)": "-0.863% (inactive)"}, {"compound": "Cc1nn(-c2ccccc2)c(Cl)c1/C=N/NC(=O)c1nn(C)cc1[N+](=O)[O-]", "inhibition (viability loss, TRAIL sensitization)": "54.6% (active)"}, {"compound": "CCOC(=O)c1sc(NC(=O)CSc2nc(O)c(Cc3ccccc3)c(=O)[nH]2)nc1C", "inhibition (viability loss, TRAIL sensitization)": "-1.62% (inactive)"}, {"compound": "COc1ccc(OC)c(/C=C/C(=O)c2ccc3c(c2)OCO3)c1", "inhibition (viability loss, TRAIL sensitization)": "12.1% (inactive)"}, {"compound": "CC(CC(=O)N1CCN(c2ccccc2)CC1)S(=O)(=O)c1ccc2c(c1)NC(=O)CS2", "note": "(stereo not drawn)", "inhibition (viability loss, TRAIL sensitization)": "23.3% (inactive)"}, {"compound": "O=C(O)Cc1ccc(NCc2ccccc2Cl)cc1", "inhibition (viability loss, TRAIL sensitization)": "8.54% (inactive)"}, {"compound": "Clc1ccc(COn2c(-c3ccc(Cl)cc3Cl)nc3ncccc32)cc1", "inhibition (viability loss, TRAIL sensitization)": "7.77% (inactive)"}, {"compound": "COC(=O)[C@]12CCCCC=C1N(Cc1cccc3ccccc13)C(=O)[C@H](CC(=O)N1CCOCC1)C2", "inhibition (viability loss, TRAIL sensitization)": "-17.8% (inactive)"}, {"compound": "COc1ccc(C2=Nc3cc(C)ccc3OC2)cc1", "inhibition (viability loss, TRAIL sensitization)": "58.6% (active)"}, {"compound": "CCC(CC)c1nnc(NC(=O)C2CCN(C(=O)c3ccco3)CC2)s1", "inhibition (viability loss, TRAIL sensitization)": "-18.9% (inactive)"}, {"compound": "CC(=O)[C@@]12O[C@@H]1C[C@H]1[C@@H]3CC[C@H]4C[C@@H](O)CC[C@]4(C)[C@H]3CC[C@@]12C", "inhibition (viability loss, TRAIL sensitization)": "0.527% (inactive)"}]}]}
